From PubChem BioAssay AID2241 (Broad Institute, 2010)
Out of some 21,000 compounds screened, about 110 (0.52%) were called active.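 Rule for the calls: active = most replicate scores above 10, or exactly half above 10 with mean activity above 10; inconclusive = mean activity below 10 while half the replicates exceed 10; inactive = most replicate scores below 10.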 What follows is part of a selection rich in actives, with near analogues and random picks from the rest.

Test: inducers of caspase activity in MEF A1-2A-BIM cells, primary screen, A1 inhibitor project, cell-based, CaspaseGlo luminescence (AID 2241);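 note: effector caspase 3 and 7 activity cleaving a DEVD luciferin substrate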
Details: caspase-Glo luminescence, 3 h, stronger effect = higher value, percent of clofoctol signal, DMSO as zero, concentration not given here

| SMILES | caspase activation |
| --- | --- |
| CCN1C(=O)c2ccccc2Sc2ccc(NC(=O)N3CCc4ccccc43)cc21 | -0.754% (inactive) |
| CC1CCC(C(C)C)C(=O)/C1=C\c1ccc(NC(=O)CCC(=O)O)cc1 (stereo not given) | -1.52% (inactive) |
| CCOc1ccc2c(c1)sc(=NC(=O)c1cc3ccccc3cc1OC)n2C | 1.85% (inactive) |
| COc1ccc(S(=O)(=O)Nc2ccc3c(c2)C(=O)N([C@H](C)CO)C[C@H](C)[C@H](CN(C)S(=O)(=O)c2ccc(Cl)cc2)O3)cc1 | 0.103% (inactive) |
| O=C(NCc1ccc2c(c1)OCO2)c1sc(=S)n2c1[nH]c(=O)c1ccccc12 | -0.669% (inactive) |
| Cc1ccc(-n2c(C)nc3sc4c(c3c2=O)CCC4)cc1 | 0.54% (inactive) |
| CN(c1ncnc2c1cnn2-c1ccc(Cl)cc1)C1CCCCC1 | -2.01% (inactive) |
| O=C(CC(=O)c1ccccc1O)c1ccccc1 | -2.59% (inactive) |
| Cc1cc(C)c(N=c2scc(C)n2Cc2ccccc2)c(C)c1 | 0.564% (inactive) |
| O=c1oc2ccccc2cc1-c1ccc(Cl)cc1 | -4.58% (inactive) |
| COc1ccc(S(=O)(=O)N(C)C[C@@H]2Oc3ccc(NC(=O)Nc4c(C)noc4C)cc3C(=O)N([C@H](C)CO)C[C@@H]2C)cc1 | -0.0515% (inactive) |
| Cc1ccc(C23CC4CC(CC(CN)(C4)C2)C3)cc1C | 4.34% (inactive) |
| COc1cc(OC)cc(C(=O)N2CCN=C2c2ccccc2)c1 | 0.196% (inactive) |
| CCOC(=O)c1cc(-c2ccccc2)n(-c2ccccc2C)n1 | -0.391% (inactive) |
| C[C@H](CO)N1C[C@H](C)[C@H](CN(C)S(=O)(=O)c2cn(C)cn2)Oc2ccc(NS(=O)(=O)c3ccccc3)cc2C1=O | 0.0901% (inactive) |
| CCOC(=O)N1CCC(NC(=O)NCc2noc3ccccc23)CC1 | 0.501% (inactive) |
| O=C(CC1SC(=NC2CC3C=CC2C3)NC1=O)Nc1ccccc1Cl (stereo not given) | 0.103% (inactive) |
| COc1cc(SC)ccc1C(=O)N(C)c1ccccc1 | -0.443% (inactive) |
| C/C=C1\CC(C)(CC)C(C#N)(C#N)C(N)=C1C#N (stereo not given) | -1.08% (inactive) |
| CCCCn1c2ccccc2c2nc3ccccc3nc21 | -1.06% (inactive) |
| Cc1nn(C(C)C(=O)NC2CCCCCC2)c(=O)c2cc3occc3n12 (stereo not given) | 0.379% (inactive) |
| CCC(=O)Nc1ccccc1C(=O)Nc1ccccc1 | 0.303% (inactive) |
| CC(=O)Nc1ccc(N=Cc2ccc(N3CCOCC3)cc2)cc1 | -0.682% (inactive) |
| CC1=CCC(C(=O)O)(C(=O)NCc2ccccc2)C(c2ccc(Br)cc2)C1 (stereo not given) | 0.252% (inactive) |
| Cc1ccc(S(=O)(=O)Nc2ccc3c(c2)C(=O)N([C@@H](C)CO)C[C@@H](C)[C@@H](CN(C)Cc2ccncc2)O3)cc1 | 0.309% (inactive) |
| Cc1ccc(S(=O)(=O)Nc2ccc3c(c2)C(=O)N([C@@H](C)CO)C[C@H](C)[C@@H](CN(C)Cc2ccc4c(c2)OCO4)O3)cc1 | -0.498% (inactive) |
| C[C@H]1CN([C@@H](C)CO)C(=O)c2cc(NC(=O)CCC(F)(F)F)ccc2O[C@H]1CN(C)Cc1ccc(C(=O)O)cc1 | 0.236% (inactive) |

| SMILES | caspase activation |
| --- | --- |
| COc1cc(C=Nc2ccc(Cl)cc2)ccc1OC(=O)/C=C/c1cccs1 | -0.187% (inactive) |
| Cc1cccc(NC(=O)c2ccc(C)c(S(=O)(=O)N3CCCC3)c2)c1 | -5.91% (inactive) |
| Fc1cc(F)cc(NC(=S)NCCN(C2CCCCC2)C2CCCC2)c1 | -0.0874% (inactive) |
| O=C(Nc1ccc(Cl)cc1)Nc1ccc(N2CCN(c3ncccc3C(F)(F)F)CC2)nc1 | -0.335% (inactive) |
| C[C@H]1CN([C@@H](C)CO)C(=O)c2cc(NS(=O)(=O)c3ccc(F)cc3)ccc2O[C@H]1CN(C)CC1CC1 | 1.58% (inactive) |
| CC(C)(C)c1ccc(Cn2c(=N)n(CC(=O)O)c3ccccc32)cc1 | -0.508% (inactive) |
| CC(C(=O)NC1CCCC1)n1c2ccccc2c2cnn(C)c(=O)c21 (stereo not given) | -0.382% (inactive) |
| CC(=O)N1[C@@H](c2ccc(C)cc2)SC(C)(C)[C@@H]1C(=O)O | -0.0443% (inactive) |
| C[C@H]1O[C@@H](O[C@H]2[C@@H](O)C[C@H](O[C@H]3[C@@H](O)C[C@H](O[C@H]4CC[C@]5(C)C6C[C@@H](O)[C@]7(C)[C@@H](C8=CC(=O)OC8)CC[C@]7(O)C6CC[C@@H]5C4)O[C@@H]3C)O[C@@H]2C)C[C@H](O)[C@@H]1O (stereo not given in full) | 0.786% (inactive) |
| C=CCn1cc(C=C2C(=O)N(C)C(=S)N(C)C2=O)c2ccccc21 | 1.19% (inactive) |
| CC1(C)Cc2c(sc3ncn4nc(COc5ccc(Cl)cc5)nc4c23)C(C)(C)N1 | 0.338% (inactive) |
| C[C@@H]1CN([C@H](C)CO)C(=O)c2cc(NS(=O)(=O)c3ccc(F)cc3)ccc2O[C@H]1CN(C)Cc1ccncc1 | 0.648% (inactive) |
| Cn1c(C(=O)NC2CCCC2)cc2oc3ccccc3c21 | -1.2% (inactive) |
| COc1ccc(OC(=O)c2csc(Cc3c(Cl)cccc3Cl)n2)cc1 | 1.94% (inactive) |
| CC(=O)Oc1ccc2occ(C(=O)c3cc4ccccc4o3)c2c1 | -5.48% (inactive) |
| NC(=O)c1nnc2cc(-c3ccccc3)nn2c1N | -5.53% (inactive) |
| C[C@@H]1CN([C@@H](C)CO)C(=O)c2cc(NC(=O)Cc3ccccc3)ccc2O[C@@H]1CN(C)S(=O)(=O)c1ccccc1 | 0.193% (inactive) |
| COc1ccc(CN(C)C[C@@H]2Oc3ccc(NC(=O)NC(C)C)cc3C(=O)N([C@@H](C)CO)C[C@H]2C)cc1 | -0.804% (inactive) |
| O=C(Cc1ccccc1)N1CCCc2ccccc21 | 1.12% (inactive) |
| C[C@@H]1CN([C@@H](C)CO)C(=O)c2cc(NC(=O)c3ccncc3)ccc2O[C@H]1CN(C)S(=O)(=O)c1ccc(Cl)cc1 | -0.107% (inactive) |
| C[C@H](CO)N1C[C@H](C)[C@H](CN(C)S(C)(=O)=O)Oc2ccc(NC(=O)CCCN(C)C)cc2C1=O | 0.894% (inactive) |
| COc1ccc(OC)c2c(C)cc(=O)[nH]c12 | 0.675% (inactive) |
| C[C@@H]1CN([C@H](C)CO)C(=O)c2cc(NC(=O)c3ccncc3)ccc2O[C@H]1CN(C)Cc1ccc(Oc2ccccc2)cc1 | -0.569% (inactive) |
| CCN1C(=O)c2cccc3c(NC(=S)NC(=O)c4ccccc4)ccc1c23 | 11.5% (active) |
| COc1ccc(S(=O)(=O)N(C)C[C@H]2Oc3ccc(NC(=O)Nc4c(C)noc4C)cc3C(=O)N([C@H](C)CO)C[C@H]2C)cc1 | -0.141% (inactive) |
| O=S(=O)(NCc1ccc(-c2cccs2)cc1)c1cccs1 | 0.285% (inactive) |
| COc1ccc(NC(=O)Nc2ccc3c(c2)C(=O)N([C@@H](C)CO)C[C@H](C)[C@@H](CN(C)Cc2ccc4c(c2)OCO4)O3)cc1 | 0.747% (inactive) |

| SMILES | caspase activation |
| --- | --- |
| C[C@H](CO)N1C[C@H](C)[C@@H](CN(C)Cc2ccccc2)Oc2ccc(NC(=O)Nc3ccc4c(c3)OCO4)cc2C1=O | 0.17% (inactive) |
| Cc1sc2nc3n(c(=O)c2c1C)N=C(c1ccc(F)cc1)CS3 | -1.09% (inactive) |
| O=C(c1ccccc1)C(CC(=O)N1CCOCC1)c1ccccc1 (stereo not given) | 0.00844% (inactive) |
| COc1ccc(-c2nn(C)c3ccccc23)cc1 | -6.81% (inactive) |
| C=CCn1c2ccccc2c2nnc(SCCCC(=O)c3ccc(F)cc3)nc21 | -0.988% (inactive) |
| CC(C)NC(=O)N(C)C[C@H]1Oc2ccc(N(C)C)cc2C(=O)N([C@@H](C)CO)C[C@H]1C | 0.193% (inactive) |
| C[C@H](CO)N1C[C@H](C)[C@H](CN(C)Cc2ccc(-c3ccccc3)cc2)Oc2ccc(NS(=O)(=O)c3ccccc3)cc2C1=O | 0.241% (inactive) |
| Cc1ccc(S(=O)(=O)Nc2ccc3oc(C)c(C(=O)NN)c3c2)cc1 | 0.426% (inactive) |
| COc1ccc(S(=O)(=O)Nc2ccc3c(c2)C(=O)N([C@@H](C)CO)C[C@H](C)[C@H](CN(C)Cc2ccc(C(=O)O)cc2)O3)cc1 | 0.618% (inactive) |
| CCc1ccccc1NC(=O)c1ccc2snnc2c1 | 0.441% (inactive) |
| CC1CCC(NC(=O)Cn2ncn3c(cc4sccc43)c2=O)CC1 (stereo not given) | -0.216% (inactive) |
| CCc1ccc(NC(=O)CN(C)S(=O)(=O)c2cc(Br)cnc2N)cc1 | -0.325% (inactive) |
| CN(C)c1ccc(/C=C(\C#N)S(=O)(=O)c2ccccc2)cc1C#N | 0.997% (inactive) |
| O=C(NCc1ccccc1Cl)C1=CSCCO1 | -0.087% (inactive) |
| CCOC(=O)c1cnc2cc(C(F)(F)F)ccc2c1N1CCCCCC1 | 0.00836% (inactive) |
| CCOC(=O)c1cc(=O)c2ccc(OCc3ccccc3)cc2o1 | -1.74% (inactive) |
| COC(=O)c1c(C)c(=O)[nH]c2ccccc12 | 0.776% (inactive) |
| C=CCn1c(SCc2nnc(SCC(=O)c3ccc(Cl)cc3)o2)nnc1-c1ccccc1 | 0.865% (inactive) |
| OC(c1nc2ccccc2[nH]1)C(O)C(O)C(O)c1nc2ccccc2[nH]1 (stereo not given) | 0.0552% (inactive) |
| Cc1ccccc1-n1c(-c2ccc(Br)cc2)n[nH]c1=S | -0.035% (inactive) |
| FC(F)(F)c1ccnc(Oc2ccc(C3=NCCS3)cc2)c1 | -5.95% (inactive) |
| O=C(NCN1CCCCC1)C12CC3CC(CC(C3)C1)C2 | 0.282% (inactive) |
| CC(C)[C@H](CO)Nc1nc(Nc2cc(N)cc(Cl)c2)c2ncn(C(C)C)c2n1 | 13.9% (active) |
| CN(CCOC(=O)C1c2ccccc2Oc2ccccc21)Cc1ccccc1 | 1.21% (inactive) |
| O=C(c1nc2ncccn2n1)N(Cc1ccccc1)Cc1ccccc1 | -0.322% (inactive) |
| Cc1nn(C)cc1C(=O)c1ccccc1 | 0.635% (inactive) |
